Experimental data reported in PubChem BioAssay (NCATS).
Records with an inconclusive call do not appear. Activity calls are given as the source filed them. Unless noted, calls come from the whole dose curve; as a rule, active = well fitted curve in the direction sought with a large enough effect; inconclusive = small, poorly fitted or top-dose-only effect, or another doubt; inactive = no such curve, though single readings can be large; an effect the other way counts as inactive or inconclusive.

Assays:
[1] = qHTS for Inhibitors of Plasmodium falciparum (DD2) proliferation (AID 504314);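 note: parasite DNA measured by SYBR Green fluorescence after red cell lysis; plate controls were DMSO vehicle for no effect and artemisinin wells for full effect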
Method in brief: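 Quantitative HTS growth inhibition: SYBR Green I binding to parasite DNA after 72 h drug exposure of infected erythrocytes (0.3% parasitemia, 2.5% hematocrit). Signals normalized per plate to inhibitor and vehicle wells.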

[2] = qHTS for Inhibitors of Plasmodium falciparum (GB4) proliferation (AID 504315);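 note: 0% = DMSO vehicle and -100% = 0.29 µM artemisinin control; nearly all actives have a fitted effect of over 50% in size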
Method in brief: (§1)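 Erythrocytes infected with P. falciparum line (0.3% parasitemia, 2.5% hematocrit final) incubated with compounds 72 h at 37 °C, 5% CO2; SYBR Green lysis buffer added, fluorescence read next day. Normalized to 0.29 uM artemisinin and DMSO.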

[3] = qHTS for Inhibitors of Plasmodium falciparum (HB3) proliferation (AID 504318);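 note: 0% = DMSO vehicle and -100% = artemisinin control; nearly all actives have a fitted effect of over 60% in size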
Method in brief: as §1

[4] = qHTS for Inhibitors of Plasmodium falciparum (CP250) proliferation (AID 504320);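 note: plate controls were DMSO vehicle for no effect and 0.29 µM artemisinin control for full effect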
Method in brief: as §1

[5] = molecular target: Atrial natriuretic peptide receptor 1 (Homo sapiens) (UniProt P16066); test: Natriuretic polypeptide receptor (hNpr1) antagonism - Pilot CMLD screen (AID 1347052; calls by dose curve;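 note: HEK293 cells with hNpr1 stimulated by hNppA peptide at 0.1 nM; cGMP level read as GloSensor luciferase luminescence after agonist stimulation; series mostly up to about 9.2 µM; % is set by controls: 0 for no effect and ±100 for the full control effect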)
Sequence of Atrial natriuretic peptide receptor 1 (Homo sapiens) (P16066 whole entry, looked up): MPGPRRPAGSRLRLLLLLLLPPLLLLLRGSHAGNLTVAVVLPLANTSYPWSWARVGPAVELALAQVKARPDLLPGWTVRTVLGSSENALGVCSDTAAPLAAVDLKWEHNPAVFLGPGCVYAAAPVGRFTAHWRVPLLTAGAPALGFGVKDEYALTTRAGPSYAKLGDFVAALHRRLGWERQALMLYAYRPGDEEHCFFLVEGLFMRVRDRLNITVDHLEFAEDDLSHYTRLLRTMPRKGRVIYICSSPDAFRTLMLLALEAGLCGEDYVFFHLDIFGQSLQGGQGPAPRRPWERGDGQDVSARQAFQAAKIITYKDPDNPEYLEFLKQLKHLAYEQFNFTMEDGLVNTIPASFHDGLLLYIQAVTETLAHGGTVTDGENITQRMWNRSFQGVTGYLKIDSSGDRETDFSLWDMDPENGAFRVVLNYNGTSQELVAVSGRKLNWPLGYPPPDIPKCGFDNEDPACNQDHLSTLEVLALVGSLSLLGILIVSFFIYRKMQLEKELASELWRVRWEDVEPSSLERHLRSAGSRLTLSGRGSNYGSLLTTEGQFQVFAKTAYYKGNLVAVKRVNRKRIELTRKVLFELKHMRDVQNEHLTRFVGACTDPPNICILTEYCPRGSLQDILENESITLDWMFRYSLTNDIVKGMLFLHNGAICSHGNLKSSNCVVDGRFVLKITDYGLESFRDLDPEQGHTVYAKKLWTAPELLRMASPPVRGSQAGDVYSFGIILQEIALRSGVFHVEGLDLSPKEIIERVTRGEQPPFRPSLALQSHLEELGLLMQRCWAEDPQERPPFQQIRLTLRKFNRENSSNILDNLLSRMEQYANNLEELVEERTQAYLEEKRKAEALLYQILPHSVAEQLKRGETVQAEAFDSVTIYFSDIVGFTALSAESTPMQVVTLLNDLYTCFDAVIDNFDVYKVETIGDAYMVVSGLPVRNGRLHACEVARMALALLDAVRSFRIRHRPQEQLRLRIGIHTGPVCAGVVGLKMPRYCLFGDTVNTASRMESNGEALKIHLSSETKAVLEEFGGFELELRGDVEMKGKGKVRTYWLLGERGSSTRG

CC#CCC1(C(=O)OC)C(=O)NC[C@H]1c1ccccc1 (stereo not given in full)
inactive: Potency [1] | Potency [2] | Potency [3] | Potency [4] | Potency [5]

CC(=O)C1=C(C)N(Cc2ccco2)C(=O)NC1c1ccccc1 (stereo not given)
inactive: Potency [1] | Potency [2] | Potency [3] | Potency [4] | Potency [5]

C=CC[C@@H]1C=CC(ON=C(C)CCC(=O)OC[C@H]2O[C@H](C#Cc3ccccc3)C=C[C@H]2Oc2ccc(C)cc2)[C@H](CO)O1 (stereo not given in full)
inactive: Potency [1] | Potency [2] | Potency [3] | Potency [4] | Potency [5]

CC(C)CON=C1C[C@@H](O)[C@@H](O)[C@@H]2[C@H]3C(=O)N(c4ccc(F)cc4F)C(=O)[C@@H]3CC[C@@H]12
inactive: Potency [1] | Potency [2] | Potency [3] | Potency [4] | Potency [5]

CCOC(=O)N1C2=NC(C(=O)OC)=C(C(=O)OC)[C@@H]3N(Cc4ccccc4)c4ccccc4[C@]23C[C@H]1C(=O)OC
inactive: activity, negative = inhibition [1] -1.2% [at 1.12 µM] | Potency [2] | Potency [3] | Potency [4] | Potency [5]

COCCN1C(=S)NC(c2cccc(F)c2)C(C(=O)OC)=C1C (stereo not given)
inactive: Potency [1] | Potency [2] | Potency [3] | Potency [4] | Potency [5]

C[C@@H]1C=CCCO[C@]12C(=O)Nc1ccccc12
inactive: Potency [1] | Potency [2] | Potency [3] | Potency [4] | Potency [5]

C=CC1=C2C=C(C3CC3)N(CC(C)C)C=C2C(=O)C(C)(OC(=O)c2ccco2)C1=O (stereo not given)
inactive: activity, negative = inhibition [1] -0.305% [at 1.12 µM] | Potency [2] | Potency [3] | Potency [4] | Potency [5]

COC(=O)N[C@H](CC(C)=O)c1ccc2c(c1)OCO2
inactive: Potency [1] | Potency [2] | Potency [3] | Potency [4] | Potency [5]

C[C@H]1CC[C@H]2C(=O)NC[C@H](O)CN2[C@H]1c1ccc(Br)cc1
inactive: Potency [1] | Potency [2] | Potency [3] | Potency [4] | Potency [5]

C=CCOC(=O)N[C@@H](c1cccc(OC)c1)[C@@H](C)C=CCC(=O)O
inactive: Potency [1] | Potency [2] | Potency [3] | Potency [4] | Potency [5]

CCOC(=O)c1c(C(=O)OCC)c2c3ccccc3cc(C)n2c1C(=O)OC
inactive: Potency [1] | Potency [2] | Potency [3] | Potency [4] | Potency [5]

COCCN1C(=O)CC[C@@]23C1=NC(C(=O)OC)=C(C(=O)OC)[C@@H]2N(CC=C(C)C)c1ccccc13
inactive: Potency [1] | Potency [2] | Potency [3] | Potency [4] | Potency [5]

O=C(C=Cc1ccccc1)N1CCC[C@H]1CO
inactive: Potency [1] | Potency [2] | Potency [3] | Potency [4] | Potency [5]

COC(=O)c1c(C(=O)OC)c2c3ccccc3cc(-c3ccccc3)n2c1C(=O)OC
inactive: Potency [1] | Potency [2] | Potency [3] | Potency [4] | Potency [5]

COC(=O)c1ccccc1C[C@]1(C(=O)OC)C=C[C@H](C)[C@@H](c2ccccc2)N1C(=O)C(F)(F)F
inactive: Potency [1] | Potency [2] | Potency [3] | Potency [4] | Potency [5]

C=CCOC(=O)N[C@H](c1ccccc1)C(C(C)=O)C(C)=O
inactive: Potency [1] | Potency [2] | Potency [3] | Potency [4] | Potency [5]

COc1ccc(C=CNC(=O)Cc2ccc(OC)c(OC)c2)cc1
inactive: Potency [1] | Potency [2] | Potency [3] | Potency [4] | Potency [5]

C[C@H]1C(C(=O)N2CCCC2)=Cc2[nH]c(=O)[nH]c2C=C1c1ccccc1
inactive: Potency [1] | Potency [2] | Potency [3] | Potency [4] | Potency [5]

CCN(CC)CC(O)CN1CCCCc2nc(C)c(C)cc21 (stereo not given)
inactive: Potency [1] | Potency [2] | Potency [3] | Potency [4] | Potency [5]

CCC(=O)C[C@@H](NC(=O)OC)c1ccc(F)cc1
inactive: Potency [1] | Potency [2] | Potency [3] | Potency [4] | Potency [5]

CCN1C(=O)[C@@H]2[C@H]3[C@H](O)[C@H](O)CC(=NNC(=O)OCc4ccccc4)[C@@H]3CC[C@H]2C1=O
inactive: Potency [1] | Potency [2] | Potency [3] | Potency [4] | Potency [5]

FC(F)(F)c1ccc(-c2nc(-c3ccccc3)oc2Nc2ccc3ccccc3c2)cc1
inactive: Potency [1] | Potency [2] | Potency [3] | Potency [4] | Potency [5]

CCCNC(=O)OC[C@H]1O[C@H](CCON=C2[C@H]3CCn4c(=O)n(-c5ccccc5)c(=O)n4[C@@H]3[C@H](O)[C@@H]3O[C@H]23)C=C[C@H]1Oc1ccc(OC)cc1
inactive: Potency [1] | Potency [2] | Potency [3] | Potency [4] | Potency [5]

CCOC(=O)CN1C(=O)[C@]2(OCCC=C[C@@H]2C)c2cc(OC)ccc21
inactive: Potency [1] | Potency [2] | Potency [3] | Potency [4] | Potency [5]

C[C@H](ON=C1[C@H]2CCn3c(=O)n(-c4ccccc4)c(=O)n3[C@@H]2[C@H](O)[C@@H]2O[C@H]12)c1cn([C@H](CO)Cc2ccccc2)nn1
inactive: Potency [1] | Potency [2] | Potency [3] | Potency [4] | Potency [5]
